This is a sample that favours compounds with a hit; in the whole collection about 2.5% have one here.
CRFR2-BP ag – CRF-BP/CRF-R2 complex agonism; HEK293 CRF-R2/CRF-BP, calcium dye fluorescence (FLIPR); percent of saturating CRF peptide response; activation, % at 13.2 µM; actives 0.46% (n = 350,000);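 active means activation of at least 50%, plus an integration ratio under a set limit after plate pattern correction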;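 further: plate controls were neutral control wells without compound for no effect and CRF at EC100 for full effect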
H9c2 TAG inh – reduces triacylglycerol accumulation in H9c2 cells. Nile Red lipid (TAG) fluorescence; cells loaded with 200 µM oleic acid. inhibition, % at 12.5 µM. actives 0.66% (n = 230,000). AID 651582;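 active means pattern-corrected inhibition of lipid staining of at least 50% with the nuclear-stain viability signal not falling by more than 50%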;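 further: 0% = DMSO wells and 100% = triacsin C control wells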
SKN-1 block – C. elegans SKN-1 inhibition; C. elegans VP596 Pgst-4::GFP/RFP ratio, acrylamide-induced, 24 h; inhibition, % at 21.8 µM; actives 0.49% (n = 360,000); AID 624304;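 active means interference check ratio from 0.5 to 1.5 plus GFP to RFP signal ratio inhibition reaching or exceeding a fixed threshold, cut at about 30% in these data, passing the limit was not always enough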
H9c2 protect – modulators protecting cardiomyocytes from myocardial damage. H9c2 cardiomyocytes, H2O2 injury protection, ATPLite, 2 h. protection from H2O2 cell death, % at 20 µM. actives 0.63% (n = 360,000). AID 588492;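 active means compounds giving at least 50% protection of heart cells from peroxide-induced death in the single-dose screen, raw or plate-pattern-corrected value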;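 further: 0% = DMSO wells with peroxide and 100% = DMSO wells without peroxide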
CRFBP-R2 block – antagonists of CRF-binding protein/CRF-R2 receptor complex. HEK293 CRF-R2/CRF-BP, CRF-induced calcium fluorescence. actives 0.59% (n = 350,000). inhibition, % at 11.8 µM;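 active means inhibition of the ligand-induced calcium signal above about 50% at the single tested concentration, limit read from the data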
iPSC survival up – enhancers of human iPSC single-cell survival. survival enhancement, % at 20 µM. actives 0.044% (n = 360,000). hiPSC single-cell survival, ATPlite luminescence; 100% = ROCK inhibitor wells, 0% = DMSO; in the data active means survival enhancement above about 18%;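 further: cells exposed to compounds for 16 hours before the ATP read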
Starred values were filed as active, the others as inactive; . = no result shown.

SMILES | CRFR2-BP ag | H9c2 TAG inh | SKN-1 block | H9c2 protect | CRFBP-R2 block | iPSC survival up
COc1ccc(-c2cc3nc(-c4ccccc4)cc(N4CCN(C(=O)c5ccoc5)CC4)n3n2)cc1 | -1 | 39 | 3 | 54* | 2 | -3
N#Cc1c(-c2ccco2)cc(-c2ccccn2)nc1N | 1 | 10 | 1 | 88* | -28 | -2
CN(C)C(=O)COC(=O)[C@H](Cc1ccccc1)NC(=O)c1ccco1 | 107* | -3 | 2 | 2 | -42 | 1
Cc1c(N2C(=O)/C(=C\c3ccc(N(C)C)cc3)N(C)C2=S)c(=O)n(-c2ccccc2)n1C | 12 | 14 | 64* | -3 | -26 | 0
CCC(ONc1ccccc1C(F)(F)F)(C(=O)NN(C)C)c1ccccc1 (stereo not drawn) | -1 | 11 | -13 | 53* | 5 | 0
COC(=O)NN1C(=O)C(c2ccccc2)=C(c2ccc(Cl)cc2)C1=O | -4 | -3 | 5 | -2 | 51* | -1
CC(C)(C)NC(=O)C(CCc1ccccc1)n1c(=O)c(-c2cc3ccccc3[nH]2)nc2ccccc21 (stereo not drawn) | . | . | -3 | . | . | .
CCS(=O)(=O)Nc1ccc(-c2nc3cccnc3s2)cc1 | 89* | 2 | 4 | -5 | -15 | -4
CC(NC(=O)C1CCN(Cc2ccc(Oc3ccccc3)cc2)CC1)c1cccc2ccccc12 (stereo not drawn) | . | 10 | 7 | -7 | . | -2
CC(=O)N/N=C/c1cc(C)n(-c2ccc(Br)cc2)c1C | -1 | . | 27 | -1 | -14 | 0
O=C(CNc1ccc(F)cc1)N/N=C/c1c(O)ccc2ccccc12 | 0 | . | 31 | 14 | -25 | -1
COc1ccc(/C=C(\C#N)C(=O)NCC2CCCO2)cc1OC (stereo not drawn) | -1 | -5 | 36* | 2 | -1 | 4
Cc1ccc(S(=O)(=O)N2CCOCC2)cc1C(=O)Nc1nc(-c2ccccn2)cs1 | 0 | -12 | 18 | 54* | -5 | 0
CC1OC(OC2C(CO)OC(OCC3OC(OC(=O)[C@@]45CCC(C)(C)C[C@@H]4C4=CC[C@@H]6[C@@]7(C)CCC(OC8OCC(O)C(O)C8OC8OC(C)C(O)C(O)C8O)[C@@](C)(CO)C7CC[C@@]6(C)[C@]4(C)CC5)C(O)C(O)C3O)C(O)C2O)C(O)C(O)C1O (stereo partly drawn) | 2 | 3 | 3 | 19 | 12 | -3
CC(C)Nc1nc(Nc2ccc(C(N)=O)cc2)c2sccc2n1 | . | 7 | -10 | 4 | . | 0
Cn1cc(-c2ccc3c(c2)OCO3)c2ccccc21 | . | . | 7 | -6 | . | 1
Cc1[nH]c2ccccc2c1C(=O)CSc1nc2ccccc2[nH]1 | 5 | . | 8 | 66* | -14 | 2
COc1ccc(-n2c(SCC(=O)N3CCCCC3)nc3ccccc3c2=O)cc1 | 0 | . | -9 | 0 | 1 | 0
C=C1C(C(=O)Nc2ccccc2)C1C(=O)Nc1ccccc1 (stereo not drawn) | 0 | -5 | -2 | 6 | 59* | 0
COc1ccccc1C1=NOC(COc2ccc3c(C)cc(=O)oc3c2)C1 (stereo not drawn) | 0 | 59* | 9 | 1 | 0 | 0
Cc1cc(=O)oc(C)c1C(=O)Nc1ccc(F)cc1 | -1 | 0 | 5 | 1 | -8 | 1
COc1ccccc1Cc1c(-c2ccc(C#N)cc2)nc2c(Cl)cc(C(F)(F)F)cn12 | . | . | 12 | . | . | 0
CS(=O)(=O)Nc1cccc2cccnc12 | -2 | -10 | 26 | 13 | 5 | 4
CNC(=O)CN(C1CCCCC1)S(=O)(=O)c1ccc(F)cc1 | -6 | 27 | 8 | 2 | 56* | -1
Cc1ccccc1OCC(=O)OCC(=O)NC12CC3CC(CC(C3)C1)C2 | -2 | 49 | 5 | -2 | -3 | -3
SMILES | CRFR2-BP ag | H9c2 TAG inh | SKN-1 block | H9c2 protect | CRFBP-R2 block | iPSC survival up
CCOc1cc(-c2ccccc2)nc2c1CN(S(=O)(=O)c1ccc(C)cc1)C(c1cccc(Cl)c1)C2 (stereo not drawn) | . | . | 2 | . | . | .
Cc1ccccc1NC(=O)c1nc(S(C)(=O)=O)ncc1Cl | 0 | 68* | 1 | -18 | 15 | 0
CC(C)(C)c1ccc(C(=O)Nc2ccc(C(=O)NCc3cccnc3)cc2)cc1 | 0 | . | 2 | -6 | -8 | 0
COC(=O)/C(=C(O)\C=C\c1ccccc1[N+](=O)[O-])c1nc2ccccc2[nH]1 | 0 | . | 16 | 68* | -12 | 0
CCOc1ccc(C(=O)N/N=C/c2cccc3cccnc23)cc1 | -5 | 8 | 7 | 15 | 7 | 3
CCC1(CC)NC(=O)N(CC(=O)OCC(=O)Nc2ccccc2[N+](=O)[O-])C1=O | -1 | -29 | 7 | 70* | -12 | 0
O=C(Nc1ccc(Cl)cc1)C(c1ccccc1)N(CCO)CCO (stereo not drawn) | -3 | . | 37* | -1 | 19 | 0
COCCNC(=O)C1(C)CCCN(C(=O)c2c(-c3ccccc3)noc2C)C1 (stereo not drawn) | . | 5 | -5 | 3 | . | -3
CC(C)C[C@@H](CN1CCC[C@H]1CN1C(=O)C(=O)NC[C@@H]1Cc1ccccc1)N1C[C@H](Cc2ccccc2)N(CC2CCCCC2)C(=O)C1=O | . | . | 5 | . | . | 0
CCC1(CC)C(=O)C2=C3C1[C@H](C(=O)OC)C=C(C(=O)OC)C[C@H]3[C@H]1C(=O)N(CC(=O)OC)C(=O)[C@H]1[C@H]2C (stereo partly drawn) | 0 | 0 | -14 | 12 | -5 | 4
CCN1CCN(CCNC(=O)CCc2c(C)c3c(C)nn(-c4ccccc4)c3n(C)c2=O)CC1 | -1 | . | 9 | 5 | -5 | 0
Cc1c(N/N=C(\C#N)C(=O)c2ccccc2)c(=O)n(-c2ccccc2)n1C | 13 | . | 1 | 20 | 6 | 1
Brc1ccc(-c2nc(-c3ccccn3)no2)o1 | 1 | 9 | 44* | -26 | -2 | -3
CCN1CCN(c2ccc(S(=O)(=O)N3CCCCC3)cc2NC(=O)/C=C/c2cccc(OC)c2OC)CC1 | -1 | . | 1 | -4 | 106* | 0
CCOc1ccccc1NC(=O)CCc1nnc2ccc(N3CCC4(CC3)OCCO4)nn12 | 1 | . | 5 | 1 | -20 | 0
O=C(CSc1nc2nn(-c3ccccc3)c(=O)c-2c2n1CCCCC2)c1ccc(O)c(O)c1 | -2 | 18 | -5 | 100* | 16 | 0
Cc1ccc2nc(/C(C#N)=C/c3ccc(O)c(O)c3)[nH]c2c1 | 39 | 10 | -8 | 71* | -75 | 0
O=C(/C=C/c1ccc(O)c(O)c1)c1ccc(S(=O)(=O)N2CCCCCC2)cc1 | -1 | . | 14 | 74* | -33 | -2
CCC1CSC(Nc2ccc(C(=O)/C=C/c3cccc(C)c3)cc2)=N1 (stereo not drawn) | 11 | -8 | 54* | -24 | -12 | -2

From PubChem BioAssay
